The antibiotic and cytotoxicity screens of Wong et al. (2023)
The campaign covered roughly 39,000 compounds. About 3,300 (8.5%) were called active. This is one part of a sample in which actives are shown more often than they occur.

The molecules below were run on HepG2 (assay: cytotoxicity call (relative viability < 0.9)). Conditions: 10 µM.
`Cc1ccnc(N2CCNCC2)c1` was tested, and the cytotoxicity call was “inactive”.
With `NC(=O)c1ccc(N)nc1` the cytotoxicity call was “active”.
For `NCC(=O)c1ccccc1`, the cytotoxicity call was “inactive”.
For `Cl.NNCc1ccccc1`, the cytotoxicity call was “inactive”.
In the case of `O=[N+]([O-])C(Br)(CO)CO` [listing 1 of 2 here], the cytotoxicity call is reported as “active”.
In the case of `CN1C[C@@H](C(=O)O)CN2CCN(C(=O)c3ccncc3F)C[C@@H]2C1`, the cytotoxicity call is reported as “inactive”.
`O=C1CCCC2C3CC(CN12)C1CCCCN1C3.[O-][Cl+3]([O-])([O-])O` (configuration not stated) was tested, and the cytotoxicity call was “inactive”.
In the case of `NC(=N[N+](=O)[O-])NCCC[C@H](N)C(=O)O`, the cytotoxicity call is reported as “inactive”.
In the case of `Cc1nc(N)sc1CCN`, the cytotoxicity call is reported as “inactive”.
In the case of `CC(C)(C)[C@H]1CC[C@@]2(CC1)C[C@@H](C[Si](C)(C)C)OO2`, the cytotoxicity call is reported as “inactive”.
`C[C@@H]1CN([C@@H](C)CO)C(=O)CCCn2nncc2CO[C@@H]1CN(C)C(=O)Oc1ccc2ccccc2c1` was tested, and the cytotoxicity call was “inactive”.
For `Nc1ncccc1CN1CC[C@]2(CC(=O)NC2=O)C1`, the cytotoxicity call was “inactive”.
In the case of `COc1ccc(OC(=O)N(C)C[C@@H]2OCc3ccccc3-c3c(n(C)c4ccccc34)C(=O)N([C@@H](C)CO)C[C@H]2C)cc1`, the cytotoxicity call is reported as “active”.
With `CN1CCC2(C)c3cc(O)ccc3N(C)C12.O=C(O)C=CC(=O)O` (configuration not stated) the cytotoxicity call was “active”.
In the case of `COCCCNC(=O)[C@@]1(Cc2ccccc2CN=[N+]=[N-])N=C(c2ccc(OCCCO)cc2)O[C@H]1c1ccccc1CN=[N+]=[N-]`, the cytotoxicity call is reported as “active”.
`CC[C@@H](C)C(=O)O[C@@H]1C[C@@]2(C)[C@H](c3ccoc3)OC(=O)C[C@]23O[C@@]2(C)O[C@]34[C@H](OC(=O)C(C)C)[C@@]3(O)[C@@H](OC(=O)[C@@]5(C)O[C@@H]5C)[C@@]5(C)C[C@]3(O)[C@@](C)([C@H]5CC(=O)OC)[C@@]14O2` was tested, and the cytotoxicity call was “inactive”.
For `OCc1ccc2c(c1)OCO2`, the cytotoxicity call was “inactive”.
For `O=C(O)[C@H]1[C@H](C(=O)O)[C@H]2CC[C@@H]1O2`, the cytotoxicity call was “inactive”.
In the case of `CCn1cnc2c(Nc3cccc(Cl)c3)nc(N[C@@H]3CCCC[C@@H]3N)nc21`, the cytotoxicity call is reported as “active”.
`CCS(=O)(=O)N1C[C@@H]2CCN[C@@H]2C1` was tested, and the cytotoxicity call was “inactive”.
`CC(C)(C)CC(=O)N1C[C@H]2C[C@@H]1CN2` was tested, and the cytotoxicity call was “inactive”.
With `O[C@H]1CNC[C@@H]1N1CCCC1` the cytotoxicity call was “inactive”.
In the case of `O=C1O[C@H]2CN[C@@H]1C2`, the cytotoxicity call is reported as “inactive”.
`CN1C[C@@H]2C[C@H](C(=O)Nc3cccnc3)[C@@H](C1)O2` was tested, and the cytotoxicity call was “inactive”.
For `CCC(=O)OC1CCC2C3CCC4=CC(=O)CCC4(C)C3CCC12C` (configuration not stated), the cytotoxicity call was “inactive”.
With `Cn1ncnc2c(=O)n(C)c(=O)nc1-2` the cytotoxicity call was “active”.
With `O=C(NC[C@H]1CC[C@@H]2NC[C@@H]2O1)C1CCCC1` the cytotoxicity call was “inactive”.
`CC(CCc1ccccc1)NC(C)C(O)c1ccc(O)cc1.Cl` (configuration not stated) was tested, and the cytotoxicity call was “inactive”.
`COc1ccc(C(=O)O[C@H]2CC[C@@]3(C)[C@@H]4CC[C@H]5[C@]6(O)C[C@H](O)[C@@]7(O)[C@@H](CN8C[C@@H](C)CC[C@H]8[C@@]7(C)O)[C@]6(O)C[C@@]53O[C@]24O)cc1OC` was tested, and the cytotoxicity call was “inactive”.
With `CN(C)[C@@H]1C(=O)[C@H](C(N)=O)C(=O)[C@@]2(O)C(=O)[C@@H]3C(=O)c4c(O)cccc4[C@@](C)(O)[C@H]3C[C@@H]12` the cytotoxicity call was “inactive”.
For `CC(=O)Oc1ccc(C=Cc2cc(OC(C)=O)cc(OC(C)=O)c2)cc1`, the cytotoxicity call was “inactive”.
`CC(=O)OC1CC(OC2C(O)CC(OC3C(O)CC(OC4CCC5(C)C(CCC6C5CC(O)C5(C)C(C7=CC(=O)OC7)CCC65O)C4)OC3C)OC2C)OC(C)C1OC1OC(CO)C(O)C(O)C1O` (configuration not stated) was tested, and the cytotoxicity call was “active”.
With `CN1[C@@H]2CC[C@H]1C[C@H](O)C2` the cytotoxicity call was “inactive”.
With `CC(C)N1CCO[C@H]2CN(C(=O)N(C)C)C[C@@H]21` the cytotoxicity call was “inactive”.
With `Cc1nc(N2CCN(C)CC2)ccc1N` the cytotoxicity call was “inactive”.
`CCC(=O)CCCCC[C@@H]1NC(=O)[C@H]2CCCCN2C(=O)[C@H]([C@@H](C)CC)NC(=O)[C@H](Cc2cn(OC)c3ccccc23)NC1=O` was tested, and the cytotoxicity call was “active”.
With `Cc1ccc(OC(=O)N(C)C[C@@H]2OCc3ccccc3-c3c(n(C)c4ccccc34)C(=O)N([C@H](C)CO)C[C@@H]2C)cc1` the cytotoxicity call was “inactive”.
For `CC(C)c1ccc2c(c1)[C@H](O)[C@H](N)CCO2`, the cytotoxicity call was “inactive”.
For `O=C1CC(=O)N(Cc2ccccc2)C(=O)N1`, the cytotoxicity call was “inactive”.
For `C=CCOC(=O)[C@@H]1[C@H](C(=O)OC)N(C)[C@@H](c2ccccc2)[C@]12C(=O)Nc1ccc(I)cc12`, the cytotoxicity call was “inactive”.
For `NCc1cccnc1`, the cytotoxicity call was “inactive”.
With `N#[N+]CC(=O)OC[C@H](N)C(=O)O` the cytotoxicity call was “inactive”.
In the case of `Cc1cccnc1N1CCNCC1`, the cytotoxicity call is reported as “inactive”.
With `C[C@@H]1[C@H](O)[C@@H](C)/C=C\C=C/CC\C=C/C=C\C=C/C=C\[C@@H](O[C@@H]2O[C@H](C)[C@@H](O)[C@H](N)[C@@H]2O)C[C@@H]2O[C@](O)(C[C@@H](O)[C@H](O)CC[C@@H](O)C[C@@H](O)C[C@@H](O)CC(=O)O[C@H]1C)C[C@H](O)[C@H]2C(=O)O` the cytotoxicity call was “inactive”.
With `O=C(c1ccccc1)C12CN3CN(CN(C3)C1)C2` the cytotoxicity call was “inactive”.
In the case of `C=C(C)C1Cc2c(ccc3c2OC2COc4cc(OC)c(OC)cc4C2C3=O)O1` (configuration not stated), the cytotoxicity call is reported as “active”.
For `O=[N+]([O-])C(Br)(CO)CO` [listing 2 of 2 here], the cytotoxicity call was “active”.
With `C[C@@H](N)Cc1cccc(O)c1` the cytotoxicity call was “inactive”.
For `CN1CCO[C@H]2CN(c3ncccn3)C[C@@H]21`, the cytotoxicity call was “inactive”.
In the case of `COc1cc2c(cc1OC)C(C)NCC2` (configuration not stated), the cytotoxicity call is reported as “inactive”.
In the case of `CCNC(=O)[C@H]1O[C@@H](n2cnc3c(N)ncnc32)[C@H](O)[C@@H]1O`, the cytotoxicity call is reported as “inactive”.
With `CC(C)[C@H](N)C(=O)N1CCC[C@H]1B(O)O` the cytotoxicity call was “inactive”.
`CCOC(=O)c1c(CN2CCN(Cc3ccccc3)CC2)n(Cc2ccccc2)c2cc(Br)c(O)cc12` was tested, and the cytotoxicity call was “inactive”.
In the case of `CC(=O)OC1C(=O)C2(C)C(O)CC3OCC3(OC(C)=O)C2C(OC(=O)c2ccccc2)C2(O)CC(O)C(C)=C1C2(C)C` (configuration not stated), the cytotoxicity call is reported as “active”.
`C[C@H](CO)N1C[C@H](C)[C@H](CN(C)C(=O)Oc2ccc3ccccc3c2)OCc2cn(nn2)CCCC1=O` was tested, and the cytotoxicity call was “inactive”.
With `O[C@H]1CNC[C@@H]1N1CCCCC1` the cytotoxicity call was “inactive”.
For `Cc1ccc(C)c(C(=O)[C@H](N)CC(C)C)c1`, the cytotoxicity call was “inactive”.
For `CCOP(=S)(OCC)SCSP(=S)(OCC)OCC`, the cytotoxicity call was “inactive”.
`CCC(C(N)=O)N1CCCC1=O` (configuration not stated) was tested, and the cytotoxicity call was “inactive”.
With `NC(=O)c1cc([N+](=O)[O-])cc([N+](=O)[O-])c1` [listing 2 of 2 here] the cytotoxicity call was “inactive”.
With `O=C1C=C2C=CC3CC2(O1)C1CCCCN31` (configuration not stated) the cytotoxicity call was “active”.
`NC(=O)c1cc([N+](=O)[O-])cc([N+](=O)[O-])c1` [listing 1 of 2 here] was tested, and the cytotoxicity call was “inactive”.
`C1COC2(CN1)CNC2` was tested, and the cytotoxicity call was “inactive”.
For `Cc1ccc(CC2(N)CC2)cc1`, the cytotoxicity call was “inactive”.
With `C[C@H]1CN([C@@H](C)CO)C(=O)CCCn2nncc2CO[C@@H]1CN(C)C(=O)Oc1cccc2ccccc12` the cytotoxicity call was “inactive”.
For `Oc1cc2c(cc1O)CNCC2`, the cytotoxicity call was “inactive”.
With `Cc1ccc(N=CN(C)C=Nc2ccc(C)cc2C)c(C)c1` the cytotoxicity call was “inactive”.
In the case of `O=C(O)C[C@@H]1CC[C@H]2NC[C@H](O)COC[C@@H]2O1`, the cytotoxicity call is reported as “inactive”.
`C=C(C)[C@H]1CN[C@H](C(=O)O)[C@@H]1CC(=O)O` was tested, and the cytotoxicity call was “inactive”.
With `Cc1cc(C)nc(NC2=NCCN2)n1` the cytotoxicity call was “inactive”.
For `CN1CC2(CNC2)OCCS1(=O)=O`, the cytotoxicity call was “inactive”.
In the case of `CCCCOC(=O)c1ccccc1C(=O)OCCCC`, the cytotoxicity call is reported as “active”.
